The structures appear in SMILES notation. Whole data set: some 110,000 compounds, median “z-score” near -0.1, cut for the highest 2% near 2. Many of the other results were omitted from the sample, so the highest values are more common in it than they were. The source made the active and inactive calls.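 Rule for the calls: active = z-score in the third read window above 3 or below -3; inactive = the rest.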

Sequence of Metabotropic glutamate receptor 8 (Rattus norvegicus) (P70579 whole entry, looked up): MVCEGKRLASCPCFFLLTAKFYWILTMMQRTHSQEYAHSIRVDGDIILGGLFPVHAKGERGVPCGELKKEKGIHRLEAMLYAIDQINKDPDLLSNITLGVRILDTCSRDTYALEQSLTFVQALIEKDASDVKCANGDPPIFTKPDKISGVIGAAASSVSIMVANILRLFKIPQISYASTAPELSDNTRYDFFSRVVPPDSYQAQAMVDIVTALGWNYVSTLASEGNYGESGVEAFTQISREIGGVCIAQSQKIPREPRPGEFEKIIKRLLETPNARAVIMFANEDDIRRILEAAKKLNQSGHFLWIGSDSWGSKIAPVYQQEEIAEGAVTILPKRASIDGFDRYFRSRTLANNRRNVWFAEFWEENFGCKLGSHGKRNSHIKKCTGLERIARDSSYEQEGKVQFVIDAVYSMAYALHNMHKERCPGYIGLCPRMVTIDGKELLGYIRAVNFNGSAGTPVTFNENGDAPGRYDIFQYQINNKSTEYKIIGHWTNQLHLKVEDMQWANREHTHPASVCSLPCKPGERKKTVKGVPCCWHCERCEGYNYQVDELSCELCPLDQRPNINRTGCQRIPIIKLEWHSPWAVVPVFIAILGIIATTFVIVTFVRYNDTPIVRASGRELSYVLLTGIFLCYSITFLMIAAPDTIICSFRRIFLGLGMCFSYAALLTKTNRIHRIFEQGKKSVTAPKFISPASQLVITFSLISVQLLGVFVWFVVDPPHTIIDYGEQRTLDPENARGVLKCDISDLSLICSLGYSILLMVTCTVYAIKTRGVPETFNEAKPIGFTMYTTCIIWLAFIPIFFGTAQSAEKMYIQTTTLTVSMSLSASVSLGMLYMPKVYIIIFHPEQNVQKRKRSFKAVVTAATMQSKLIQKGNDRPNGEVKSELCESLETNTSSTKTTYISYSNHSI

The test has as its target Metabotropic glutamate receptor 8 (Rattus norvegicus) (UniProt P70579). Nature of the test: rat mGluR8 modulators via GIRK flux, primary screen, cell-based, thallium flux, HTS (AID 488969). Conditions: HEK293 rat mGluR8, GIRK (G protein-gated inwardly rectifying potassium channel) thallium flux, FluoZin2; at 10 µM; stronger effect = higher value; submaximal glutamate (EC20) added with thallium.
On to `CCOC(=O)C1=C(CC)Nc2ccccc2N=C1NC(=O)c1cc(S(=O)(=O)N(C)C)ccc1Cl`, for which the z-score is 0.243. As to `COc1ccc(OC)c(NC(=O)C(Sc2ccccc2)c2ccccc2)c1` (centres undefined), the z-score is 0.629.

With `COc1cc2c(C(=O)NCc3ccc4c(c3)OCO4)cn(C)c(=O)c2cc1OC`, the z-score is -0.397. `CC(C)CN1C(=O)/C(=C/c2cccs2)NC1=S`: the z-score was 15.8 (active).

For the molecule `COc1ccc2c(c1)CC/C(=C\c1ccc(OC)c(Cn3cccn3)c1)C2=O`, the z-score amounted to -0.628. On to `c1ccc(-c2nc(CSc3n[nH]c(-c4cccs4)n3)cs2)cc1`, for which the z-score is 0.259. Molecule `Cc1cccc(N=C2NC(=O)/C(=C/C=C/c3ccco3)S2)c1` displayed a z-score of 0.7.

In turn, `Cc1nc(NC(C)C(=O)O)c2nc(C)oc2n1` (centres undefined) had a z-score of -0.0905.

Molecule `CCOC(=O)Cn1c(=N)n(Cc2ccccc2)c2ccccc21` showed a z-score of 0.46. `COc1ccccc1/C=C1\NC(=S)N(CC2CCCO2)C1=O` (centres undefined) displayed a z-score of 0.246. As for `O=C(Cc1ccccc1)N/N=C/c1cccn1-c1ccc([N+](=O)[O-])cc1`, the figure is 3.83 (active).

As to `Cc1[nH]n(-c2cccc3ccccc23)c(=O)c1/C=N/c1sc2c(c1C#N)CCC2`, the z-score is 8.05 (active). `CC(Sc1nnc(-c2ccc(Cl)cc2Cl)n1Cc1ccccc1)C(=O)Nc1nccs1` (centres undefined) gave a z-score of -1.54. As for `COc1ccc(CN(C(=O)c2ccco2)c2ccc(Br)cc2)cc1OC`, the figure is -0.544; as for `COc1ccc(NC(=O)c2cc3ccccn3n2)cc1`, -0.0979.

On to `CCc1cc(-c2n[nH]c(=S)n2-c2cccc(C)c2)cs1`, for which the z-score was 0.65. As for `CC(C)c1nc(NCCN2CCOCC2)c(C#N)c2c1COC(C)(C)C2`, the figure is -0.502; as for `Cc1ccc(CCSc2ccc(C(C)C)cc2)cn1`, -0.399. Consider `CCN(c1ccccc1)S(=O)(=O)c1cc(C(=O)Nc2ccccc2Cl)ccc1F`, for which the z-score was determined as 2.19. The molecule `Cn1c(=O)cc(SCC(=O)NCCC2=CCCCC2)c2ccc(Cl)cc21` displayed a z-score of -0.0516. Consider `CC1CCc2nc(NC(=O)CN3CCN(Cc4ccc5c(c4)OCO5)CC3)sc2C1` (centres undefined), for which the z-score came to 2.47. `Cc1cccc(C(=O)Nc2ccccc2C(=O)OCC(=O)Nc2ccc(C#N)cc2)c1` had a z-score of 2.11. `CCOC(=O)C1=C(C)N(c2ccc(OC)cc2)C(=O)/C1=C\c1cccs1` registered a z-score of -0.132. `FC(F)Sc1ccc(NC(=S)NC2CCC(NC(=S)Nc3ccc(SC(F)F)cc3)CC2)cc1` (centres undefined) registered a z-score of -0.2. Regarding `COc1cccc(CC(NC(C)=O)C(=O)NC2CCN(c3c4c(nc5ncnn35)CCC4)CC2)c1` (centres undefined), the z-score was 0.172. `OC(COCC(F)(F)C(F)(F)C(F)(F)C(F)F)Cn1c2ccccc2c2ccccc21` (centres undefined) registered a z-score of 0.164. On to `Cc1cc(Cl)ccc1OCc1n[nH]c(=S)n1C1CCCCC1`, for which the z-score is 7.67 (active).

As for `CC(C)C(c1nnnn1C1CCCC1)N(C)C1CCCCC1` (centres undefined), the z-score was -0.559. `Cc1ccc(C(=O)NNC(=S)Nc2cccc3ccccc23)s1` returned a z-score of 1.65.

The molecule `CC(=O)N/C(=C/c1ccc(OS(=O)(=O)c2ccc(C)cc2)cc1)C(=O)NCCO` came in with a z-score of -0.101. Consider `COc1ccc(Br)cc1CN1CCCCCCC1`, for which the z-score is 0.169.

`CCN(CC)c1ccc(C(=O)N/N=C(\C)c2ccc(OC)c(OC)c2)cc1` showed a z-score of 0.585. In the case of `COC(=O)c1ccc(-n2c(C)cc(C(=O)CSc3ccc(NC(C)=O)cc3)c2C)cc1`, the z-score was 3.5 (active). For the molecule `Cc1ccc(N2CC3=C(C2=O)C(c2ccccc2)NC(=O)N3C)cc1` (centres undefined), the z-score was determined as -0.193. `COc1cc(NS(=O)(=O)c2ccc(Br)s2)cc(OC)c1` came in with a z-score of 0.398.

Take `O=C(Nc1nc(-c2cc3ccccc3oc2=O)cs1)c1ccc(Br)o1`: the z-score was 13.7 (active).

The molecule `COC(=O)c1ccc(C(=O)NC(=S)Nc2nc3c(s2)CC(C)CC3)cc1` (centres undefined) gave a z-score of 0.17. As to `CC(C)NC(=S)NC(=O)c1ccc(Cl)cc1Cl`, the z-score is 13.8 (active). On to `COC(=O)c1ccc(CSc2nnc(NC(=O)C3CC(=O)N(c4ccc5c(c4)OCCO5)C3)s2)cc1` (centres undefined), for which the z-score was determined as 0.162. With `O=C(COc1ccc(Cl)cc1Cl)Nc1noc2ccccc12`, the z-score was 12.9 (active). Molecule `O=C(C1CCCN(S(=O)(=O)c2cccc3cccnc23)C1)N1CCc2ccccc21` (centres undefined) registered a z-score of -1.2. Molecule `CCOC(=O)Nc1cc(C)ccc1OC` registered a z-score of 0.0736.

The molecule `Cc1sc2ncnc(SCC(=O)c3ccc(Cl)s3)c2c1C` had a z-score of 1.06. Under `O=C(CCCCl)NC(=S)Nc1cc(C(F)(F)F)ccc1N1CCOCC1` stands 0.012; under `O=C(O)c1cccc(Nc2ncnc3c2cnn3-c2ccccc2)c1`, -1.14. With `CCCNc1nc(N2CCOCC2)nc(N2CCOCC2)n1`, the z-score was -0.0765.

In turn, `O=S(=O)(NCc1ccccn1)c1ccccc1` yielded a z-score of -0.362.

As for `CCOc1cc(C(=S)N2CCC(O)CC2)ccc1OS(=O)(=O)c1ccc(Br)cc1`, the z-score was 0.875. Take `COc1cc2c(cc1NC(=O)CSc1ccccc1)oc1ccccc12`: the z-score came to -0.258. As for `COCCNC(=O)CS(=O)Cc1nc(-c2ccc(Cl)cc2)oc1C` (centres undefined), the figure is 0.00619. `C/C(CCC12CC3CC(CC(C3)C1)C2)=N\NC(N)=S` registered a z-score of -0.636. Molecule `Cc1ccc(CO/N=C\Cc2snc(Sc3ncc(C(F)(F)F)cc3Cl)c2C#N)cc1` displayed a z-score of 0.0198. Turning to `Cc1cccc(S(=O)(=O)NC(Cc2c[nH]c3ccccc23)C(=O)O)c1` (centres undefined), the z-score worked out at 2.17.

Molecule `CC(C)c1ccc(OCC(=O)Nc2ccc(OC(F)(F)F)cc2)cc1` yielded a z-score of -0.173. Under `CCc1cc(-c2n[nH]c(=S)n2CC(C)C)cs1` stands 1.12.

Turning to `Cc1nn(C)c(C)c1S(=O)(=O)N(CC(=O)N1CCc2ccccc2C1)c1ccc(C(C)C)cc1`, the z-score was -0.0258. Consider `O=S(=O)(Nc1nc(-c2sccc2Cl)cs1)c1cc(Cl)ccc1Cl`, for which the z-score was 3.41 (active). As for `Nc1nc(CSC(=S)N2CCOCC2)nc(Nc2ccc(F)cc2)n1`, the figure is -0.0752. Molecule `CCC1CCCCN1Cc1ccc(OC)c(C)c1C` (centres undefined) displayed a z-score of 0.363. Under `COc1cc(-c2nnc(CSc3nc4ccccc4s3)o2)cc(OC)c1OC` stands -3.36 (active). Turning to `COC(=O)c1cc(-c2cccc(OC)c2)on1`, the z-score is -1.1.

As to `O=C(C1CCC(CNS(=O)(=O)c2cccc3cccnc23)CC1)N1CCc2ccccc21` (centres undefined), the z-score is -0.0229.

In turn, `O=C(CC12CC3CC(CC(C3)C1)C2)NCC(=O)OCc1cc(=O)oc2ccc3ccccc3c12` displayed a z-score of -0.205.

Take `CCN1CCN(C(c2ccccc2)c2nnnn2CCc2ccc(OC)c(OC)c2)CC1` (centres undefined): the z-score came to 0.256. `Cn1cccc1C(=O)N1CCN(c2cccc(C(F)(F)F)c2)CC1` returned a z-score of -0.386.

In turn, `Cc1ccc(NC(=O)C2CCCN(S(=O)(=O)c3cnc[nH]3)C2)cc1F` (centres undefined) registered a z-score of -0.00916. As to `Cc1ccc2c(c1)nc(NCCO)n2C`, the z-score is -0.14. Take `O=C(Oc1ccc([N+](=O)[O-])cc1)c1cccnc1`: the z-score is -0.0965.

`Cc1nc2c(-c3ccccc3)c(C)nn2c(C)c1CCC(=O)O`: the z-score was determined as 0.235. `C/C(N)=C(/C#N)C(=O)CSc1nc2cc(Cl)ccc2c(=O)n1-c1ccc(C)cc1` returned a z-score of 2.69.

Regarding `Cc1noc(/C=C/N(C)C)c1S(=O)(=O)N1CCCC(C(=O)NCc2ccc(F)cc2)C1` (centres undefined), the z-score was determined as 2.21. As to `O=C(c1sc2cc(F)ccc2c1Cl)N1CCN(c2cccc(Cl)c2)CC1`, the z-score came out at -0.403. `O=c1c2ccccc2nc(-c2ccccc2)n1/N=C/c1ccc([N+](=O)[O-])cc1`: the z-score was 6.71 (active). In turn, `O=C(O)C1CCCCC1C(=O)Nc1cc(Cl)ccc1Cl` (centres undefined) came in with a z-score of 2.08. `O=C(NCCSCc1ccco1)Nc1ccc(Cl)cc1` gave a z-score of 0.159.

As for `O=C(Oc1cccc2cccnc12)c1cccs1`, the z-score is -0.532. In the case of `CS(=O)(=O)c1ccc(Cl)c(NC(=O)c2cccc(Br)c2)c1`, the z-score is -0.236. `Cc1nc2ccc(S(=O)(=O)NC(C(=O)NCc3ccc4c(c3)OCO4)C(C)C)cc2s1` (centres undefined) showed a z-score of -0.0773. In turn, `COc1ccccc1NC(=O)COc1ccccc1` registered a z-score of 0.137.

For the origin of these results see PubChem BioAssay AID488969 (Vanderbilt High Throughput Screening Facility, 2010).
